# In PubChem BioAssay (NCATS):
# Results filed as inconclusive are left out. Where a call stands in place of a potency, no number is given. Activity calls are given as the source filed them. Unless noted, calls come from the whole dose curve; as a rule, active = well fitted curve in the direction sought with a large enough effect; inconclusive = small, poorly fitted or top-dose-only effect, or another doubt; inactive = no such curve, though single readings can be large; an effect the other way counts as inactive or inconclusive.
# What was measured:
# [1] = molecular target: Glucagon-like peptide 1 receptor (Homo sapiens) (UniProt P43220); test: qHTS of GLP-1 Receptor Agonists: LOPAC Validation (AID 624148); details: GLP-1R agonist cell assay; series mostly up to 46.1 µM;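 note: higher luminescence signal means agonism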
# Chain of Glucagon-like peptide 1 receptor (Homo sapiens) (P43220 whole entry, looked up): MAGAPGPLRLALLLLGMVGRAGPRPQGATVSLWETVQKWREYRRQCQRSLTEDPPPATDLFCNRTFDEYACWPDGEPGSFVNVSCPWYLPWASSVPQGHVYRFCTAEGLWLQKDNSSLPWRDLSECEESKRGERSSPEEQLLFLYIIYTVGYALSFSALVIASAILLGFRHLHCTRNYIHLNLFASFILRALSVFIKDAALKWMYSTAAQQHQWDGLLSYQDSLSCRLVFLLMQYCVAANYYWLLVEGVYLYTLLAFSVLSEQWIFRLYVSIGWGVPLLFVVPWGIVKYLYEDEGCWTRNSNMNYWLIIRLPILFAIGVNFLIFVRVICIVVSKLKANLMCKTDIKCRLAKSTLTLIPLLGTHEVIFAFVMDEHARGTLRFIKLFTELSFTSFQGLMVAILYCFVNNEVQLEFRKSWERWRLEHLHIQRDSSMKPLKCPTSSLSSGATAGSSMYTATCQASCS
# Summary of the method: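 HEK293 cells stably co-expressing a cAMP-responsive luciferase reporter and a hypersensitive GLP-1R were plated 12 h at 37 °C and exposed to compounds for 4-6 hr at 37 °C, 5% CO2. Luminescence was read 12 min after adding detection reagent.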
# [2] = qHTS of Nrf2 Activators: LOPAC Validation (AID 624149); details: Nrf2/ARE reporter cell assay; series mostly up to 46.1 µM
# Summary of the method: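 AREc32 cells carrying an ARE-driven firefly luciferase were grown overnight in OPTI-MEM with 5% FBS, then exposed to compounds for 24 hr at 37 deg C. Luciferase signal was read after 30 min with Steady-Glo at RT.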
# [3] = HTS Assay for Allosteric Antagonists of the Human D2 Dopamine Receptor: Hit Validation in HTRF (AID 624455); details: Cells stably expressing D1 dopamine receptor, inhibition mode; series mostly up to 46.1 µM;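 note: stable D1 dopamine receptor cell line scored for blocking the D1 response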
# Summary of the method: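 Hits were examined in an HTRF assay using cells stably expressing the D1 dopamine receptor, scoring inhibition of the D1-mediated response. The preceding primary screen tracked calcium flux after an EC80 dopamine addition in force-coupled, inducible Hek293 Trex D2 cells.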
# [4] = qHTS Assay for Identification of Small Molecule Agonists for NFkB Signaling Pathway. (AID 624478); details: NFkB pathway reporter cell assay, agonist mode, cells co-stimulated with 10 pM TNF alpha; series mostly up to 46.1 µM
# Summary of the method: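 NFkB-bla ME-180 cells (beta-lactamase reporter under NFkB response element) were plated overnight, treated with compound plus TNF alpha at 10 pM final (its EC50) for 5 hrs at 37 C, then loaded with LiveBLAzer substrate for 2 hrs.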
# [5] = Cell Proliferation Assay against the TMD8 Cell Line (AID 651645); details: TMD8 DLBCL cell line proliferation/viability; at 46.1 µM (top of the series);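 note: cells exposed to compound for 48 h before reading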
# Summary of the method: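 Viability by CellTiter-Glo after 48 h compound exposure of 500 log-phase TMD8 cells per well (RPMI, 5% FBS). Percent activity scaled between DMSO (100%) and 9.2 uM final bortezomib (0%).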
# [6] = Cell Proliferation Assay against the HBL1 Cell Line (AID 651646); details: HBL1 DLBCL cells; at 46.1 µM (top of the series);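 note: cells exposed to compound for 48 h before reading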
# Summary of the method: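 500 log-phase HBL1 cells per well in phenol red-free RPMI with 5% FBS were treated with compounds for 48 h at 37 °C, 5% CO2. Viability was read by CellTiter-Glo luminescence, normalized to DMSO (100%) and 9.2 uM bortezomib final (0%).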
# [7] = Cell Proliferation Assay against the TMD8 Cell Line (Caspase readout at 8 hrs) (AID 651713); details: TMD8 lymphoma cells, caspase activation luminescence; series mostly up to 46.1 µM; note: potency is the fitted concentration of half-maximal effect
# Excerpt: One class of targeted therapeutics showing early clinical success in killing of ABC DLBCL lines are small molecule inhibitors of the Bruton tyrosine kinase (BTK) 11. Thus, we chose to investigate what additional compounds, if any, would synergize with the BTK inhibitor Ibrutinib (PCI-32765).
# Prior to any combination assays, using an NCATS developed oncology compound library called the Mechanism of Interrogation Plate (MIPE), two well studied ABC DLBCL lines (TMD8 and HBL1) were screened using a cell viability assay (CellTiterGlo) and a 12-point titration series for each single agent. These initial experiments offered insight into the concentration range that offered the best coverage of activity and non-activity to assure relevant data is generated. In addition to the viability signature associated with this library, we examined the apoptotic response of each agent versus the TMD8 line as judged by caspase 3/7 activation. Activity was assayed at both 8 and 16 hour time-points to gain an appreciation of which agents induced an apoptotic response in a reasonable timeframe from a therapeutic exposure perspective. MIPE was also assayed for single agent viability in a human mesenchymal stem cell (hMSC) line as a surrogate of each library members potential therapeutic index.
# The combination plates were then generated by choosing 20 of the best compounds from this single agent screen and plated in the presence of the BTK inhibitor. […]
# A total of 500 log growing TMD8 cells are seeded per well in 5 uL of a RPMI with glutamine (or Glutamax), without phenol red plus 5% FBS and 1X Pen/Strep into 1536 -solid white high base tissue culture treated Greiner One Bio Plates (789173-F) using a multidrop combi dispenser and a small sterile cassette. […] The plates are then spun at 1000 rpms to remove bubbles and incubated for 15 minutes at room temperature before read on a ViewLux using a luminescent filter with a 10 second exposure. The relative luciferase units are used to calculated percent activity using DMSO as 0% and Bortezomib as 100%.
# [8] = Cytotoxicity counterscreen for NFkB agonists and antagonists (AID 624476); details: NFkB reporter cell line viability counterscreen;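 note: potency is the fitted concentration of half-maximal effect; cells exposed to compound for 48 hours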
# [9] = qHTS Assay for Identification of Small Molecule Antagonists for NFkB Signaling Pathway. (AID 624479; calls by dose curve; note: potency is the fitted concentration of half-maximal effect); details: NFkB pathway reporter cell assay, antagonist mode; series mostly up to 38.3 µM
# [10] = Cell Proliferation Assay against the TMD8 Cell Line (Caspase readout at 16 hrs) (AID 651712); details: TMD8 lymphoma cells, caspase activation luminescence; note: potency is the fitted concentration of half-maximal effect
# Summary of the method: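 TMD8 cells (500/well) in phenol-red-free RPMI with glutamine, 5% FBS, were exposed to compounds for 16 h at 37 °C. Caspase 3/7 activation was read by Caspase-Glo luminescence; percent activity normalised to DMSO (0%) and 9.2 uM bortezomib final (100%).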
compound,measurement,setting,value
O=c1[nH]c(=O)n([C@H]2C[C@@H](O)[C@@H](CO)O2)cc1C=CBr,outcome,[1],inactive
same,outcome,[2],inactive
same,outcome,[3],inactive
N#Cc1ccc(COC[C@H]2O[C@@H](n3c(NCc4ccc(Cl)c(Cl)c4)nc4c(N)ncnc43)[C@@H](O)[C@@H]2O)cc1,outcome,[4],inactive
same,viability (% of control),[5],1.09%
same,"viability, percent of control",[6],17.4%
same,Potency,[7],29.6 µM (active)
COc1ccc2cc([S+]([O-])Cc3ncc(C)c(OC)c3C)nc2c1,outcome,[1],inactive
same,outcome,[2],inactive
same,outcome,[3],inactive
COc1cc2c(cc1OC)[C@@H]1C(=O)c3ccc4c(c3O[C@@H]1CO2)C=CC(C)(C)O4,Potency,[8],26.4 µM (active)
same,outcome,[4],inactive
same,Potency,[9],inactive
same,viability (% of control),[5],2.43%
same,"viability, percent of control",[6],18.7%
same,Potency,[7],inactive
CN[C@H](CC(C)C)C(=O)N[C@H]1C(=O)N[C@@H](CC(N)=O)C(=O)N[C@@H]2C(=O)N[C@H]3C(=O)N[C@H](C(=O)N[C@H](C(=O)O)c4cc(O)cc(O)c4-c4cc3ccc4O)[C@H](O)c3ccc(c(Cl)c3)Oc3cc2cc(c3O[C@@H]2O[C@H](CO)[C@@H](O)[C@H](O)[C@@H]2O[C@H]2C[C@](C)(N)[C@H](O)[C@H](C)O2)Oc2ccc(cc2Cl)[C@H]1O,outcome,[1],inactive
same,outcome,[2],inactive
same,outcome,[3],inactive
Cn1c(Nc2ccc(C(F)(F)F)cc2)nc2cc(Oc3ccnc(-c4ncc(C(F)(F)F)[nH]4)c3)ccc21,Potency,[8],20.9 µM (active)
same,outcome,[4],inactive
same,Potency,[9],1.33 µM (active)
same,viability (% of control),[5],15.6%
same,"viability, percent of control",[6],33%
same,Potency,[10],16.6 µM (active)
same,Potency,[7],inactive
COc1cc(C)c(Sc2cnc(NC(=O)c3ccc(CNC(C)C(C)(C)C)cc3)s2)cc1C(=O)N1CCN(C(C)=O)CC1 (stereo not given),outcome,[4],inactive
same,Potency,[9],26.6 µM (active)
same,viability (% of control),[5],18.7%
same,"viability, percent of control",[6],12.9%
